Source: PubChem (National Center for Advancing Translational Sciences (NCATS))
The list is not random: actives were taken first. Their share in the collection is about 3.2%.
Tau ThT inhib: inhibitors of human tau fibril formation, thioflavin T binding. P10636. recombinant tau K18 P301L, heparin-induced fibrillization, ThT fluorescence. Potency, µM (top dose mostly 57.4 µM), inactives show top-dose activity, negative = inhibition, usual class: inhibitors. 2.1% of 270,000 active; also: nearly all actives have a fitted effect of over 55% in size
Target sequence (P10636 561-689 P618L limits assumed): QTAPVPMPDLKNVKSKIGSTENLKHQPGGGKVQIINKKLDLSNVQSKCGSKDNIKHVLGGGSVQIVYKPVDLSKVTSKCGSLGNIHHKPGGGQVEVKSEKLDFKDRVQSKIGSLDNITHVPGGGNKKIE
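Using a mix of unlabeled (15 uM) and Alexa 594-labeled (0.24 uM) tau K18 P301L, heparin-triggered fibrillization over 6 hr at 37 C was scored by ThT fluorescence.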
RGS12 GoLoco inh: inhibitors of human Gai1-RGS12 GoLoco interaction (red fluorophore) | P63096 | Gai1:RGS12 GoLoco peptide FP, rhodamine, 10 min | 0.44% of 230,000 active | Potency, µM (highest dose often 61.6 µM), for the others: at the highest dose activity, negative = inhibition, hits mostly inhibitors; active = well fitted inhibition curve with a large enough effect, not every such curve was filed as active; inactive = no such curve, though single readings can be large or run the other way; also: nearly all actives have a fitted effect of over 30% in size
Target sequence (P63096 whole entry, looked up): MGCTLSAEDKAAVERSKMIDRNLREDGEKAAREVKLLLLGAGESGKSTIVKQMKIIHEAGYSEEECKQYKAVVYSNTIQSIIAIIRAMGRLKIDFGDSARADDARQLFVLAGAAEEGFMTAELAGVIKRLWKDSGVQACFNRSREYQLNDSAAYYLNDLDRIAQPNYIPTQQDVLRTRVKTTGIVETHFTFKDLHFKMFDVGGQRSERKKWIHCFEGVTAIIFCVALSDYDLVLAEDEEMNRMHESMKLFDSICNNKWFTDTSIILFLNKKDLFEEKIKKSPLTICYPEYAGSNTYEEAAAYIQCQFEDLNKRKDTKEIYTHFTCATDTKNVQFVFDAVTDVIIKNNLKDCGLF
TR SRC2 fluor cs: Texas Red fluorescence interference in TRb-SRC2 counter-screen. TRb/SRC2 Texas Red total fluorescence interference. Potency, µM (series often up to 106 µM), without a hit: at the top dose fluorescence change, negative = quenching. 0.29% of 280,000 active; active = well fitted curve in either direction with a large enough effect; inconclusive = small, poorly fitted or top-dose-only effect
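Flags fluorescent or light-absorbing compounds by total fluorescence, S + 2P, at 555 nm excitation and 632 nm emission. Mixture: 20 nM Texas Red SRC2 peptide, 0.6 uM human TRb LBD, 1 uM T3, 5% DMSO; compound exposure 5 h at ambient temperature.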
Tau fluor counter: counter-screen for tau fibril formation inhibitors | 0.93% of 280,000 active | tau K18 P301L (four-repeat tau fragment) Alexa594 fluorescence, heparin fibrillization | AID 1463 | Potency, µM (top dose mostly 57.7 µM), without a hit: top-dose activity change, negative = decrease; also: nearly all actives have a fitted effect of over 55% in size
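Human K18 P301L tau (15 uM unlabeled plus 0.24 uM Alexa 594-labeled, final) in 100 mM sodium acetate pH 7 was mixed with compound and 20 uM heparin and incubated 6 hr at 37 C.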
Tau FP inhib: inhibitors of human tau fibril formation; K18 P301L tau heparin fibrillization, Alexa594 FP, 6 h; Potency, µM (highest dose often 57.7 µM), without a hit: at the top dose activity, negative = inhibition, most hits filed as inhibitors; 0.39% of 280,000 active; also: nearly all actives have a fitted effect of over 55% in size
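Recombinant K18 P301L […], labeled with Alexa 594 at 0.24 uM over 15 uM unlabeled; heparin inducer 20 uM final; 37 C, 6 hr; FP endpoint.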
TRb-SRC2 inh: disrupts binding of human TR beta to SRC2 | TRbeta-SRC2 peptide binding, fluorescence polarization; receptor liganded with 1 µM T3 | 0.065% of 280,000 active | Potency, µM (series often up to 106 µM), without a hit: at the highest dose activity change, negative = inhibition, usual class: inhibitors;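 also: plate controls were bound peptide for no effect and peptide without receptor for full effect; nearly all actives have a fitted effect of over 50% in size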
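Binding of a 20-amino-acid Texas Red SRC2 peptide (20 nM) to TRb ligand-binding domain (0.6 uM) with agonist T3 at 1 uM was followed by fluorescence polarization after a 5 hr room-temperature incubation.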
An asterisk follows results filed as active; i = inactive; ? = inconclusive; . = no result given; [ ] = dose if it differs, or a comment. Unless noted, calls follow the shape of the dose curve; as a rule, active = well fitted curve in the direction sought with a large enough effect; inconclusive = small, poorly fitted or top-dose-only effect, or another doubt; inactive = no such curve, though single readings can be large; an effect the other way counts as inactive or inconclusive. Unless noted, % is scaled to controls: 0 for no effect and ±100 for the full control effect; potency is read from the fitted curve at half-maximal effect.

SMILES | Tau ThT inhib | RGS12 GoLoco inh | TR SRC2 fluor cs | Tau fluor counter | Tau FP inhib | TRb-SRC2 inh
COc1cccc(NC(=O)c2nnn(Cc3cccc(C(F)(F)F)c3)c2N)c1 | 8% | . | 0% | -7% | ? | -9%
CCc1ccc(NCc2cc3ccc(OC)cc3n(CC(=O)Nc3ccc(C)c(Cl)c3)c2=O)cc1 | 0% | . | -3% | ? | ? | 1%
CCOc1cc(C2C(C#N)=C(N)SC(N)=C2C#N)ccc1OCCN1CCOCC1 | 25µM* | 99% | 5% | -29% | ? | 18%
C=CCN1C(=O)C(CC(=O)O)SC1=Nc1cccc([N+](=O)[O-])c1 (configuration not stated) | 2% | -8% | -1% | 0% | -11% | -14%
COc1ccc(NC(=O)N2c3ccc(OC)cc3C(C)=CC2(C)C)cc1 | 32µM* | -2% | 5% | ? | ? | -14%
c1cc(Nc2cccc3nccnc23)c2nccnc2c1 | 5µM* | 26% | -4% | -28% | -3% | -5%
Cc1ccc(C=Nc2ccc(N(C)C)cc2)o1 | 10µM* | -4% | 18% | ? | 25µM* | ?
COc1ccc(CCNC(=O)CN2C(=O)COc3ccccc32)cc1OC | -12% | . | -1% | -21% | -2% | 2%
COC(=O)c1ccc(Oc2nc3c(c(=O)n(C)c(=O)n3C)n2Cc2ccc(Cl)c(Cl)c2)cc1 | -6% | . | -2% | -13% | -1% | -1%
COc1cc(-c2nc3ccccn3c2/N=C/c2cc(OC)c(O)cc2Cl)ccc1O | 14µM* | -2% | -1% | ? | ? | -5%
O=C(O)c1ccccc1Cl | . | 12% | -3% | . | . | -3%
O=C(Cl)c1ccc(C(=O)Cl)cc1 | . | . | -4%[201 µM] | . | . | 5%[201 µM]
COc1ccc2c(c1)-c1nc(/N=C/c3c(O)ccc4ccccc34)sc1CC2 | 22µM* | -18% | ? | ? | ? | ?
Nc1c(S(=O)(=O)O)cc(Nc2ccc(Nc3nc(Cl)nc(Nc4ccc(S(=O)(=O)O)cc4)n3)c(S(=O)(=O)O)c2)c2c1C(=O)c1ccccc1C2=O | 4µM* | 4% | 22µM*[quencher] | 2.8µM*[quencher] | 10µM* | 10%
COc1ccc2nc(NC3=NCCC3)sc2c1 | -12% | -4% | -6% | -2% | 4% | -3%
O=C1N(Cc2cccc(C(F)(F)F)c2)c2ccccc2S(=O)(=O)N1c1cccc(Cl)c1 | -3% | . | -3% | ? | ? | 2%
CN1C(=O)C2(NC(=O)c3ccccc3N2C)c2ccccc21 (configuration not stated) | -1% | -11% | -1% | -2% | -1% | -1%
Fc1ccccc1CN1CCCN(C(=S)Nc2cccc(Cl)c2)C1 | 5% | -11% | 1% | ? | 32µM* | -12%
O=C1/C(=C/c2cccnc2)CCC/C1=C\c1cccnc1 | 6.3µM* | 1% | 3% | -16% | ? | -7%
C=CCN1C(=O)N/C(=C/c2ccc(C)o2)C1=O | 25µM* | -24% | 16% | -13% | ? | -27%
CC1=c2c(oc3cc(O)c(Nc4c(C)cc(O)cc4O)c(C)c23)=CC(=O)C1=Nc1c(C)cc(O)cc1O | . | 3.2µM* | . | . | . | .
CC(C)N(Cc1ccccc1)C(=O)c1nc(-c2ccc(Cl)cc2)n2c1CCCCC2 | -2% | . | 14µM*[quencher] | 2% | -7% | -12%
NCCCC[C@H](N)C(=O)N[C@@H](CCCN=C(N)N)C(=O)N1CCC[C@H]1C(=O)N1CCC[C@H]1C(=O)NCC(=O)N[C@@H](Cc1ccccc1)C(=O)N[C@@H](CO)C(=O)N1CCC[C@H]1C(=O)N[C@@H](Cc1ccccc1)C(=O)O | . | . | 1% | . | . | 10%
CCn1c2ccccc2c2cc(NC(=O)c3ccc(Br)o3)ccc21 | 13µM* | 157% | -6% | ? | ? | -14%
COc1ccc(/C=C/C(=O)c2cc3c(cc2N)OCO3)cc1 | 2.8µM* | 2% | -6% | 16µM*[quencher] | -2% | 3%
SMILES | Tau ThT inhib | RGS12 GoLoco inh | TR SRC2 fluor cs | Tau fluor counter | Tau FP inhib | TRb-SRC2 inh
COc1cccc(Nc2nc(-c3cccs3)nc3ccccc23)c1 | 10% | 16% | -1%[53 µM] | ? | 25µM* | -7%[53 µM]
COc1cc(/C=C2\SC(c3ccccc3)=NC2=O)cc(Cl)c1O | 4.5µM* | 157% | -2% | ? | ? | -2%
CC1=C/C(=N\OS(=O)(=O)c2ccccc2)C(C)=CC1=O | 14µM* | 7% | -3% | ? | ? | 3%
O=[N+]([O-])c1ccc2[nH]c(O)c(N=NC(=S)Nc3cccnc3)c2c1 | 2.2µM* | 8% | -24% | ? | 12% | -1%
COc1cc(Cl)c(NS(=O)(=O)c2ccc3c(c2)CC(C)N3C(=O)C2CCC2)c(OC)c1 (configuration not stated) | -13% | . | 5% | -26% | 10% | 6%
COc1ccc(-n2c(C)c(C(C)=O)c(C(C)=O)c2C)cc1OC | -5% | -9% | 1% | -2% | 4% | -19%
CN(C)c1ccccc1CN1CCCN(Cc2ccccc2N(C)C)C1c1ccncc1 | . | 5%[14.2 µM] | . | . | . | .
CCOC(=O)CSc1nc2c(sc3ccccc32)c(=O)n1CCO | 10% | . | -1% | 1% | 0% | 4%
O=C(NCc1nc(-c2ccc(C(F)(F)F)cc2)no1)Nc1ccc(OC(F)(F)F)cc1 | . | 9% | -2% | -15% | 7.9µM* | -2%
Cc1ccc([N+](=O)[O-])cc1-c1ccc(/C=C(\C#N)c2[nH]nc(N)c2C#N)o1 | 8.9µM* | 4% | -7% | ? | ? | 4%
CCOC(=O)CCN1C(=O)[C@H]2[C@H]3[C@H](O)[C@H](O)C/C(=N/OCC(C)C)[C@H]3CC[C@@H]2C1=O | -13%[11.5 µM] | . | 1%[11.2 µM] | -16%[11.6 µM] | 3%[11.6 µM] | 1%[11.2 µM]
Cc1ccc(C)c(NC(=O)NCc2ccc(Cl)cc2)c1 | . | 3%[14.2 µM] | . | . | . | .
O=[N+]([O-])c1ccc(-c2nc(-c3ccc(F)cc3)c(-c3ccncc3)[nH]2)cc1 | 14µM* | -17% | ? | 20µM*[quencher] | ? | 0%
CCOc1ccc(NC(=O)CSC2=Nc3ccccc3C3=NC(CC(=O)NCc4ccc5c(c4)OCO5)C(=O)N23)cc1 (configuration not stated) | ? | . | -3% | ? | 7% | 1%
CCCOc1ccc(N2C(=O)CC(N(CCc3ccc(OC)c(OC)c3)C(=S)Nc3ccccc3)C2=O)cc1 (configuration not stated) | 3% | 2% | 0.5µM*[quencher] | -3% | 2% | ?
CCOC(=O)N1C(C)CN(/[N+]([O-])=N/Oc2ccc([N+](=O)[O-])cc2[N+](=O)[O-])CC1C (configuration not stated) | . | . | -4% | . | . | -5%
O=C(Cn1c(=O)c2ccccc2n2nncc12)Nc1cccc(F)c1 | 3% | . | -1% | -2% | -7% | -2%
CCN1CCc2c(sc(N)c2C#N)C1 | ? | 64% | 6% | -9% | -9% | 0%
CCCCC(=O)Nc1ncc([N+](=O)[O-])s1 | -12% | 5% | -7% | -14% | 1% | -1%
CC(=O)c1ccc(NC(=O)Cn2c3ncccc3c(=O)n2-c2ccc(C)cc2)cc1 | -12% | . | 89µM*[quencher] | ? | ? | ?
C=CC[n+]1c(-c2ccc(OCC)cc2)csc1NNC(=O)Nc1ccccc1 | 13µM* | -5% | -1% | ? | -8% | 2%
